# In PubChem BioAssay:
# A number with no mark means an inactive call. Calls of active or inactive are those of the source.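 Rule for the calls, unless noted: active = mean inhibition over 43.08%, the solvent-only control mean plus 3 SD; inactive = the rest.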
# What was measured:
# [1] = target: Nuclear receptor coactivator 3 (Homo sapiens) (UniProt Q9Y6Q9); experiment: NCOA3 GAL4-fusion reporter inhibition – cell-based, luminescence, quadruplicate, confirmation (AID 588792); settings: HEK293 GAL4-SRC3 luciferase reporter, at 3.6 µM, hits give high values;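 note: 0% = DMSO treated cells and 100% = gossypol at 36 µM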
# Sequence of Nuclear receptor coactivator 3 (Homo sapiens) (Q9Y6Q9 whole entry, looked up, the tested form may be a part): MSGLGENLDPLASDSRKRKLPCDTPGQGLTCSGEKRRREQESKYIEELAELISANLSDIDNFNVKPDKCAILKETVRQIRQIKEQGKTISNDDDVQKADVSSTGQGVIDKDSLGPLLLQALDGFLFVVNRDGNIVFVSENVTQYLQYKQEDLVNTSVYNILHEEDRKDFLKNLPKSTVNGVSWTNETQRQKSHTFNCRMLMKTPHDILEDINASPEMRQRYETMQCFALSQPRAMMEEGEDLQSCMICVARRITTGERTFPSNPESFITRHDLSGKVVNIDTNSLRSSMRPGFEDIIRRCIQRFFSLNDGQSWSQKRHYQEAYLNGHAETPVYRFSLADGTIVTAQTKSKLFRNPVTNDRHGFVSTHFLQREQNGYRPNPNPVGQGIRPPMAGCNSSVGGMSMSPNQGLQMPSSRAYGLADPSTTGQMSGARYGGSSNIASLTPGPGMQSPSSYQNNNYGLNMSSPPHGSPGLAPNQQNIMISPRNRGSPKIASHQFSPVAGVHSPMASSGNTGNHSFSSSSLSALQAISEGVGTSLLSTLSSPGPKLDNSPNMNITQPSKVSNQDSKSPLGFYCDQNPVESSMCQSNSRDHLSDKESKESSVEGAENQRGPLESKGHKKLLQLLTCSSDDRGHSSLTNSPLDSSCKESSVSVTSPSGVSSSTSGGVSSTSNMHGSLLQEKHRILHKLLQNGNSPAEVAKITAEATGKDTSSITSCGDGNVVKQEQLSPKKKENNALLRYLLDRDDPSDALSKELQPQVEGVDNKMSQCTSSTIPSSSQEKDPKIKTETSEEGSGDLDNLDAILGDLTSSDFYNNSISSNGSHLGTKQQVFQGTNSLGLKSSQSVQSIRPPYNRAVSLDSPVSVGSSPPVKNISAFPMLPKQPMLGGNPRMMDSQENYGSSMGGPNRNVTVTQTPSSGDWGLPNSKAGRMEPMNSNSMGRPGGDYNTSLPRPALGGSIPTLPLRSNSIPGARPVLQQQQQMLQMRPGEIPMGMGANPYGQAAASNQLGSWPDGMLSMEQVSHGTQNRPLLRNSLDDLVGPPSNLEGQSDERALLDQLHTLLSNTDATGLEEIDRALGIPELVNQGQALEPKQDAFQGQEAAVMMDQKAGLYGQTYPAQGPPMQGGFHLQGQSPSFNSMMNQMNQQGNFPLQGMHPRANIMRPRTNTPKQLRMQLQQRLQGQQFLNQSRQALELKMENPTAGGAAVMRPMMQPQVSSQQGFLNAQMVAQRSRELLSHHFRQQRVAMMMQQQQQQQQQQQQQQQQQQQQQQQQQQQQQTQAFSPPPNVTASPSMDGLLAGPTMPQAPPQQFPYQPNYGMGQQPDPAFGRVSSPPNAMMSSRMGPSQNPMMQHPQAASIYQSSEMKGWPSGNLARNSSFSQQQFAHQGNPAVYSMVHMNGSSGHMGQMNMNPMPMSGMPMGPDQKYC
# [2] = tested on: transactivating tegument protein VP16 (Human herpesvirus 1), Gal4-VP16 luciferase reporter; experiment: repression of VP16-driven luciferase reporter – cell-based, luminescence, high throughput, counter-screen for SRC3 inhibitor project (AID 588794; in the data active = inhibition above about 30%); settings: mammalian cells, at 3.6 µM, hits give high values
# [3] = target: Nuclear receptor coactivator 1 (Homo sapiens) (UniProt Q15788); experiment: NCOA1 GAL4-fusion reporter inhibition – cell-based, luminescence, quadruplicate, confirmation (AID 588820;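 active = mean inhibition above 46.68%, the untreated control wells mean plus 3 SD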;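 note: 0% = DMSO wells and 100% = gossypol 36 µM treated wells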); settings: HEK293 GAL4-SRC1 luciferase reporter, at 3.6 µM, hits give high values
# Sequence of Nuclear receptor coactivator 1 (Homo sapiens) (Q15788 whole entry, looked up, the tested form may be a part): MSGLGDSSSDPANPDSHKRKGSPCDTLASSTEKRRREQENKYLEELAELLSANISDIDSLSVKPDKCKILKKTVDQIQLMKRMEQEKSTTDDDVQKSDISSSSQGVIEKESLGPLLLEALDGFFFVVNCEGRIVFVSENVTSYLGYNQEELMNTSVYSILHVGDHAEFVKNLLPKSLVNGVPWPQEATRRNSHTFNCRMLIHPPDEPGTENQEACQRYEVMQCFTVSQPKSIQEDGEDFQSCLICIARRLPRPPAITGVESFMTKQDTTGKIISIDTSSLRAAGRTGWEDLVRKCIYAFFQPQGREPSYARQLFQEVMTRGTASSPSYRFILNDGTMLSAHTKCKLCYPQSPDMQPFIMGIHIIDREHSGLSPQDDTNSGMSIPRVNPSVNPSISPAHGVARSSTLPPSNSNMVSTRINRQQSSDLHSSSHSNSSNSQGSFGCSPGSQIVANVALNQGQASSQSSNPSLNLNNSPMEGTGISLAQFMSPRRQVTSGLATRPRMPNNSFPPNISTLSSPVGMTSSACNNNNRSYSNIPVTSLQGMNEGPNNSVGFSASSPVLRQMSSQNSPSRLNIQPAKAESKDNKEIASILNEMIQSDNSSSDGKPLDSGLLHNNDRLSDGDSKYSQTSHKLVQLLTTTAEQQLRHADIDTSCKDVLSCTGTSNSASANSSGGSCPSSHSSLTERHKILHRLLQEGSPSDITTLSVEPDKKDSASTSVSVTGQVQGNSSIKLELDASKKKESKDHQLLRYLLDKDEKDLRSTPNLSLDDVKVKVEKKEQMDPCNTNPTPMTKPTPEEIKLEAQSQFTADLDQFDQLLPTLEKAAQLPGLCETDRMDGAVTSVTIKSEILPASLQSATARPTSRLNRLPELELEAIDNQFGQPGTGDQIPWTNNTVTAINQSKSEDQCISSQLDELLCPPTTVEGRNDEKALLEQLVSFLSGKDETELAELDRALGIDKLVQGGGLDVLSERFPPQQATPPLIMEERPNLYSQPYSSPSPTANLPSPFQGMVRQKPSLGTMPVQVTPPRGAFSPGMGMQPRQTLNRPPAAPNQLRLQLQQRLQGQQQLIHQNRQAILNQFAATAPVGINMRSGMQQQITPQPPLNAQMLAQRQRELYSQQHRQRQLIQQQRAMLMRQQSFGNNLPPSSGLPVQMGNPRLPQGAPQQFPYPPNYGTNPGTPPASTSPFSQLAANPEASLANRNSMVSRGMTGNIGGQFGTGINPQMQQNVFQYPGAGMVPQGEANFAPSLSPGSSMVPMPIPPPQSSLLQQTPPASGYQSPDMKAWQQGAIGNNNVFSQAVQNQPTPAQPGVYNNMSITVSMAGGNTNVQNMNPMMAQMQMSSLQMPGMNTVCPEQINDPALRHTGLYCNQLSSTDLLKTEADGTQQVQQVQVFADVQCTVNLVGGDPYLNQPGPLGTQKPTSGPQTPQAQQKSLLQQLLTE
# [4] = repression of VP16-driven luciferase reporter – cell-based, luminescence, high throughput, counter-screen for SRC1 inhibitor project (AID 588824; in the data active = inhibition above about 25%); settings: cell-based VP16 transactivation luciferase luminescence; at 3.6 µM; hits give high values
# [5] = StAR promoter reporter inhibitors, counter-screen for LRH-1 inverse agonist project, cell-based, luminescence, high throughput (AID 651611; in the data active = inhibition above about 28%); settings: StAR promoter luciferase reporter counterscreen, at 3.6 µM, hits give high values
# [6] = target: Nuclear receptor subfamily 5 group A member 2 (Homo sapiens) (UniProt O00482); experiment: NR5A2 activity suppression in reporter cells – cell-based, luminescence, confirmation (AID 651613; in the data active = inhibition above about 42%;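 note: HEK293T cells co-transfected with LRH-1 and StAR promoter luciferase reporter; 0% = vehicle wells and 100% = parental cells lacking receptor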); settings: cell-based LRH-1 luciferase reporter, inverse agonism; at 3.6 µM; hits give high values
# Sequence of Nuclear receptor subfamily 5 group A member 2 (Homo sapiens) (O00482 whole entry, looked up): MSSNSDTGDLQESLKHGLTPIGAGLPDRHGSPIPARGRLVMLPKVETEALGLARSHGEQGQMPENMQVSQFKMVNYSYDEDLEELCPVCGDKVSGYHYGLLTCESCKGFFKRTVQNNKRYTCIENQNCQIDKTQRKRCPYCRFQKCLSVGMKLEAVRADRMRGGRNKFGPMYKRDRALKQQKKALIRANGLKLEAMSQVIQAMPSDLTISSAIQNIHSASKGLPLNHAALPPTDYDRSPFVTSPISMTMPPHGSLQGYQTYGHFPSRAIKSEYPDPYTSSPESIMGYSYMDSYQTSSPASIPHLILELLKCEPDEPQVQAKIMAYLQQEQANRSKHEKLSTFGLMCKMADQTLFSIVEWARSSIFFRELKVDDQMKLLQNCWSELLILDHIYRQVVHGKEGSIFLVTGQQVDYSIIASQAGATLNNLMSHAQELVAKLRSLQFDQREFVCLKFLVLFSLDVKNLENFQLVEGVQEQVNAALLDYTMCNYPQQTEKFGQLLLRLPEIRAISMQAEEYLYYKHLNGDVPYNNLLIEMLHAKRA
# [7] = target: Steroidogenic factor 1 (Homo sapiens) (UniProt Q13285); experiment: inverse agonism at SF1 nuclear receptor – cell-based, luminescence, high throughput, counter-screen for LRH-1 inverse agonist project (AID 651614; in the data active = inhibition above about 44%;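 note: cells cotransfected with StAR promoter reporter and SF1 expression vector; 0% = vehicle on cells with receptor and 100% = vehicle on cells lacking receptor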); settings: cell-based SF1 luciferase reporter, at 3.6 µM, hits give high values
# Sequence of Steroidogenic factor 1 (Homo sapiens) (Q13285 whole entry, looked up, the tested form may be a part): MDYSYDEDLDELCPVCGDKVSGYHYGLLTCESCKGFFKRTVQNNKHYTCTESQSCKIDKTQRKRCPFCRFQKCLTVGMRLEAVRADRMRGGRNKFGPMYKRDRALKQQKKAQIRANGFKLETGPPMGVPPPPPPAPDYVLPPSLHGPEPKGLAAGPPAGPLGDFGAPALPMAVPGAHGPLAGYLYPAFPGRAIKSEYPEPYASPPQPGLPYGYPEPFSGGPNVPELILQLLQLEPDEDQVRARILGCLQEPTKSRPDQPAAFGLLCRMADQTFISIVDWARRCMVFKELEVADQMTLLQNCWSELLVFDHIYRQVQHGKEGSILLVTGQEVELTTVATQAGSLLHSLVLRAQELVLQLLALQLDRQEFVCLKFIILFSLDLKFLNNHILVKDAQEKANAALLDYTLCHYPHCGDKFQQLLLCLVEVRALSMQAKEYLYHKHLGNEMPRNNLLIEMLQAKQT
# [8] = compounds suppressing VP16-driven luciferase signal – cell-based, luminescence, high throughput, counter-screen for LRH-1 inverse agonist project (AID 651615; in the data active = inhibition above about 33%); settings: Gal4-VP16 luciferase reporter cells, at 3.6 µM, hits give high values
compound,measurement,setting,value
O=c1[nH]c(=O)n(CCC2=CCCCC2)c(O)c1C=NC1CCN(Cc2ccccc2)CC1,inhibition,[1],-0.53%
same,inhibition,[2],36.4% (active)
CN1CCN(c2ncnc3ccc(Br)cc23)CC1,inhibition,[1],42.3%
same,inhibition,[2],37.6% (active)
same,inhibition,[3],31.2%
same,inhibition,[4],33.4% (active)
COc1ccc(-n2nnnc2C(c2cccc3ccccc23)N2CCC(n3c(=O)[nH]c4ccccc43)CC2)cc1 (centres undefined),inhibition,[1],-24.1%
same,inhibition,[2],4.21%
CCCCCCCn1c(=O)c(C(=O)Nc2cnccn2)c(O)c2ccccc21,inhibition,[1],-22.1%
same,inhibition,[2],-5.22%
C[C@H]1CCC[C@@H](O)CCC/C=C/c2cc(O)cc(O)c2C(=O)O1,inhibition,[1],61.8% (active)
same,inhibition,[2],63.4% (active)
same,inhibition,[3],29.2%
same,inhibition,[4],56.1% (active)
O=C(CSC1c2ccccc2-c2ccccc21)N/N=C/c1ccccc1O,inhibition,[1],17.4%
same,inhibition,[2],21.9%
same,inhibition,[3],13.8%
same,inhibition,[4],18%
O=c1[nH]c2ccccc2n1C1CCN(C(c2ccccc2OC(F)(F)F)c2nnnn2Cc2ccccc2)CC1 (centres undefined),inhibition,[1],-2.46%
same,inhibition,[2],2.54%
same,inhibition,[3],-29%
same,inhibition,[4],0.5%
CC(=NCc1ccc2c(c1)OCO2)c1c(O)n(-c2ccccc2)c(=O)[nH]c1=O,inhibition,[1],-6%
same,inhibition,[2],13.8%
Cc1cc(C)cc(NC2=NCCCS2)c1,inhibition,[1],-10.4%
same,inhibition,[2],1.9%
N=c1c2c(n(Cc3ccc(Cl)cc3Cl)c3c1CCC3)CCCC2,inhibition,[1],43.5% (active)
same,inhibition,[2],62.9% (active)
same,inhibition,[3],41.2%
same,inhibition,[4],63.4% (active)
Cc1c(C(=O)N2CCC3(CC2)OCCO3)sc2ncnc(N3CCN(c4ccccn4)CC3)c12,inhibition,[1],-7.87%
same,inhibition,[2],-13.2%
CC1=CC2/C=C(\C)CCC(O)C(O)/C=C/C(=O)C23C(=O)NC(CC(C)C)C3C1C (centres undefined),inhibition,[1],36%
same,inhibition,[2],54.8% (active)
O=c1[nH]c2ccccc2n1C1CCN(C(CCc2ccccc2)c2nnnn2C2CCCCC2)CC1 (centres undefined),inhibition,[1],11.8%
same,inhibition,[2],12.5%
same,inhibition,[3],2.31%
same,inhibition,[4],-5.85%
CNC(=O)c1cccn(Cc2cccc(C(F)(F)F)c2)c1=O,inhibition,[1],19.5%
same,inhibition,[2],-23.9%
same,inhibition,[3],-26.7%
same,inhibition,[4],-25.9%
CC(=C1C(=O)c2ccccc2C1=O)N1CCN(CCN=Cc2c(O)n(C)c(=O)n(C)c2=O)CC1,inhibition,[1],-8.5%
same,inhibition,[2],-5.29%
CCn1c(O)c(C=NCCN2CCOCC2)c(=O)n(CC)c1=S,inhibition,[1],9.7%
same,inhibition,[2],7.94%
Cc1cc2c(C(C)C)c(O)c(O)c(C=O)c2c(O)c1-c1c(C)cc2c(C(C)C)c(O)c(O)c(C=O)c2c1O,inhibition,[1],5.58%
same,inhibition,[2],22.2%
Cc1cc(C)n(-c2ccc(NN=C(C#N)C#N)cc2)n1,inhibition,[1],43.3% (active)
same,inhibition,[2],61.8% (active)
COc1ccc(-n2c(O)c(C(C)=NCCCn3ccnc3)c(=O)[nH]c2=O)cc1,inhibition,[1],31.6%
same,inhibition,[2],32.6% (active)
Cc1ccc(N=C(/N=C(\N)N[N+](=O)[O-])Nc2ccc(C)cc2)cc1,inhibition,[1],-0.99%
same,inhibition,[2],1.74%
CC1=C(N2CC2)C(=O)C(CO)=C(N2CC2)C1=O,inhibition,[1],96.1% (active)
same,inhibition,[2],91.2% (active)
same,inhibition,[3],86.1% (active)
same,inhibition,[4],93% (active)
C/C(=N\Nc1ccccc1)c1c(O)[nH]c(=O)[nH]c1=O,inhibition,[1],0.35%
same,inhibition,[2],17.7%
same,inhibition,[3],-2.36%
same,inhibition,[4],13.6%
O=c1[nH]c2ccccc2n1C1CCN(C(CCc2ccccc2)c2nnnn2-c2ccc3c(c2)OCCO3)CC1 (centres undefined),inhibition,[1],30.3%
same,inhibition,[2],48.9% (active)
O=C1/C(=C/c2ccccc2)C[C@@]2(O)[C@H]3Cc4ccc(O)c5c4[C@@]2(CCN3CC2CC2)C1O5 (some centres undefined),inhibition,[1],92.8% (active)
same,inhibition,[2],73.1% (active)
same,inhibition,[3],85.4% (active)
same,inhibition,[4],73.2% (active)
COC(=O)[C@@H]1[C@@H](C(=O)OC)C2(c3ccccc3-c3ccccc32)N(c2ccc(Cl)cc2)N1C#N,inhibition,[1],-0.96%
same,inhibition,[2],30.6% (active)
CC1=CC2OC3CC4OC(=O)C=CC=CC(=O)OCCC(C)C(O)C(=O)OCC2(CC1O)C4(C)C31CO1 (centres undefined),inhibition,[1],98% (active)
same,inhibition,[2],96.8% (active)
same,inhibition,[3],96.8% (active)
same,inhibition,[4],95.6% (active)
O=c1[nH]c2ccccc2n1C1CCN(C(c2cccs2)c2nnnn2Cc2ccccc2)CC1 (centres undefined),inhibition,[1],32.3%
same,inhibition,[2],36.7% (active)
same,inhibition,[3],0.46%
same,inhibition,[4],32.5% (active)
N#CC(C#N)=NNc1ccc(-n2ccc(C(F)(F)F)n2)cc1,inhibition,[1],49.1% (active)
same,inhibition,[2],52.6% (active)
same,inhibition,[3],40.7%
same,inhibition,[4],56.3% (active)
CNC(=O)c1cccn(Cc2cc(C(F)(F)F)cc(C(F)(F)F)c2)c1=O,inhibition,[1],28.4%
same,inhibition,[2],11%
same,inhibition,[3],10.9%
same,inhibition,[4],3.5%
COC1CC2C=C(C)C=CC=CC(=O)NC(c3ccccc3)CC=CCCC(O)CC(=O)C2=C1O (centres undefined),inhibition,[1],75.1% (active)
same,inhibition,[2],84% (active)
same,inhibition,[3],29.9%
same,inhibition,[4],84.7% (active)
same,inhibition,[5],81.7% (active)
same,inhibition,[6],107% (active)
same,inhibition,[7],95.6% (active)
same,inhibition,[8],89.8% (active)
